Experiments:
Settings in all cases: concentration: 1 μM, replicates: in singlicate; n = 1
RIPK2 = system: RIPK2
RIPK4 = system: RIPK4
RIPK5 = system: RIPK5
ROCK1 = system: ROCK1
ROCK2 = system: ROCK2
ROS1 = system: ROS1
[1] = system: RPS6KA4(Kin.Dom.1-N-terminal)
[2] = system: RPS6KA4(Kin.Dom.2-C-terminal)
[3] = system: RPS6KA5(Kin.Dom.1-N-terminal)
[4] = system: RPS6KA5(Kin.Dom.2-C-terminal)
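Also: KINOMEscan kinase panel screen.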

Row | Compound | %Inh (RIPK2) [%] | %Inh (RIPK4) [%] | %Inh (RIPK5) [%] | %Inh (ROCK1) [%] | %Inh (ROCK2) [%] | %Inh (ROS1) [%] | %Inh [1] [%] | %Inh [2] [%] | %Inh [3] [%] | %Inh [4] [%]
1 | Cc1nn2c(=O)cc(N3CCOCC3)nc2n1Cc1cccc(Cl)c1Cl [GSK2342769] | 10 | 9 | 0 | 0 | 0 | 0 | 0 | 0 | 16 | 0
2 | Cc1cc(Nc2nc(-c3cccc(C)n3)nc3ccccc23)ccn1 [GW872411] | 14 | 0 | 0 | 27 | 0 | 0 | 2 | 0 | 0 | 16
3 | Cc1cccc(-c2cc(-c3c[nH]nc3-c3ccccn3)ccn2)c1 [GW679395] | 36 | 12 | 6 | 0 | 10 | 0 | 1 | 0 | 0 | 37
4 | COc1ccc(Nc2nccc(N3CCC(NS(=O)(=O)c4ccc(NC(C)=O)cc4)C3)n2)cc1 (centres unmarked) [GSK1379729] | 100 | 0 | 0 | 36 | 18 | 3 | 0 | 0 | 27 | 0
5 | COc1cc(Nc2nccc(N3CCC(NC(=O)C4COc5ccccc5O4)C3)n2)cc(OC)c1OC (centres unmarked) [GSK1379761] | 0 | 0 | 0 | 26 | 37 | 54 | 0 | 0 | 0 | 0
6 | COc1cc2nccc(Nc3cccc(Oc4ccccc4)c3)c2cc1OC.Cl [GW284543] | 80 | 0 | 0 | 20 | 51 | 31 | 15 | 0 | 0 | 0
7 | O=C(Nc1n[nH]c2nc(-c3ccccc3)c(Br)cc12)C1CC1 [SB-708998] | 5 | 0 | 0 | 7 | 0 | 0 | 4 | 0 | 28 | 0
8 | COc1cc2nccc(Nc3ccc(OCc4ccc(NC(C)=O)cc4)cc3)c2cc1OC.Cl [GW440135] | 61 | 0 | 0 | 13 | 6 | 0 | 0 | 0 | 0 | 12
9 | CCS(=O)(=O)c1ccc(OC)c(Nc2ncc(-c3ccc(F)cc3)o2)c1.Cl [GW591947] | 19 | 0 | 0 | 20 | 16 | 0 | 25 | 0 | 27 | 0
10 | Cc1ccc(Oc2ccc(Nc3ncnc4cc[nH]c34)cc2C)cn1 | 8 | 36 | 14 | 0 | 0 | 11 | 0 | 1 | 16 | 2
11 | O=C1NC(=O)C(c2ccccc2)=C1Nc1cccc(O)c1 [SB-390534] | 8 | 1 | 26 | 0 | 0 | 24 | 0 | 7 | 0 | 0
12 | CN(C)c1cc(-c2ccc3c(N)n[nH]c3c2)nc(N)n1 [GSK2219329] | 0 | 15 | 0 | 0 | 0 | 10 | 8 | 0 | 18 | 0
13 | Nc1nc(N)c2nc(-c3ccccc3)[nH]c2n1 [SKF-12778] | 10 | 66 | 0 | 26 | 24 | 10 | 11 | 0 | 9 | 0
14 | CCc1nc(-c2cccc(C)c2)c(-c2ccncc2)s1 | 76 | 7 | 0 | 0 | 0 | 11 | 2 | 0 | 0 | 18
15 | CCC(=O)c1c(-c2ccccc2)c2cc(Cl)ccc2c(=O)n1Cc1cc(S(C)(=O)=O)n(CCC(C)(C)O)n1 | 14 | 0 | 3 | 16 | 0 | 14 | 3 | 12 | 20 | 1
16 | Nc1ncnc2c1ncn2-c1ccc(Cl)cc1 [AH2635] | 2 | 2 | 0 | 30 | 0 | 23 | 20 | 0 | 0 | 8
17 | Fc1cccc(CSc2nnc(-c3ccc4c(c3)CCO4)o2)c1 | 12 | 0 | 0 | 12 | 0 | 0 | 0 | 4 | 16 | 9
18 | CCC(=O)c1c(-c2ccccc2)c2cc(Cl)ccc2c(=O)n1Cc1ccc(C(=O)O)cc1 | 0 | 0 | 5 | 0 | 0 | 0 | 0 | 7 | 0 | 0

Row | Compound | %Inh (RIPK2) [%] | %Inh (RIPK4) [%] | %Inh (RIPK5) [%] | %Inh (ROCK1) [%] | %Inh (ROCK2) [%] | %Inh (ROS1) [%] | %Inh [1] [%] | %Inh [2] [%] | %Inh [3] [%] | %Inh [4] [%]
19 | COc1cccc(C2=C(Nc3cccc(C(=O)O)c3)C(=O)NC2=O)c1 [SB-390770] | 7 | 0 | 0 | 25 | 7 | 32 | 0 | 0 | 32 | 0
20 | Cc1nnc(-c2ccc3ncn(-c4ccc(S(C)=O)cc4)c3c2)o1 (centres unmarked) | 19 | 0 | 0 | 0 | 16 | 0 | 0 | 0 | 3 | 4
21 | Cl.c1ccc(Cn2cnc3cc(Nc4ncnc5ccccc45)ccc32)cc1 [GW272142] | 0 | 12 | 5 | 4 | 2 | 6 | 6 | 0 | 0 | 7
22 | CCC(=O)c1c(-c2ccccc2)c2cc(Cl)ccc2c(=O)n1Cc1cc(S(C)(=O)=O)n(CC(N)=O)n1 | 0 | 0 | 0 | 0 | 0 | 0 | 0 | 0 | 30 | 22
23 | COC(=O)c1c(-c2ccccc2)c2cc(C)ccc2c(=O)n1Cc1ccccc1 | 0 | 0 | 0 | 0 | 0 | 0 | 0 | 0 | 10 | 0
24 | CN1C(=O)C(Nc2ccccc2)=C(c2ccccc2)C1=O [SB-300079] | 0 | 5 | 25 | 7 | 43 | 0 | 8 | 0 | 0 | 9
25 | COC(=O)c1c(-c2ccccc2)c2cc(Br)ccc2c(=O)n1Cc1ccc(S(C)(=O)=O)cc1 | 0 | 46 | 20 | 23 | 0 | 0 | 0 | 21 | 24 | 3
26 | Nc1ncnc2c1ncn2-c1cccc(F)c1 [SKF-97560] | 100 | 29 | 26 | 38 | 28 | 4 | 0 | 45 | 0 | 3
27 | OCCCNc1nccc(-c2c(-c3cccc(C(F)(F)F)c3)nn3cc(C(F)(F)F)ccc23)n1 [GW630813] | 14 | 0 | 0 | 11 | 24 | 0 | 0 | 0 | 0 | 16
28 | O=C(NCc1cccs1)c1cc(C(=O)c2c(Cl)cccc2Cl)c[nH]1 [GW823670] | 8 | 0 | 0 | 45 | 0 | 0 | 22 | 0 | 0 | 15
29 | COc1ccc(-c2cc3c(C)nc(N)nc3n([C@H]3CC[C@H](OCCO)CC3)c2=O)cn1 | 0 | 0 | 0 | 0 | 0 | 9 | 0 | 0 | 0 | 0
30 | Cn1c(=O)c(F)c(Nc2ccc(I)cc2F)c2c(=O)n(OC[C@H](O)CO)cnc21 | 15 | 3 | 0 | 0 | 0 | 0 | 25 | 0 | 0 | 9
31 | Cc1nc(N(C)[C@H]2CN(C(=O)CC#N)CC[C@H]2C)c2cc[nH]c2n1 | 0 | 17 | 17 | 2 | 0 | 0 | 0 | 10 | 0 | 9
32 | COc1cc(Nc2ccnc3ccc(C(F)(F)F)cc23)cc(OC)c1OC [GW577382] | 64 | 1 | 0 | 0 | 15 | 9 | 10 | 0 | 6 | 13
33 | COc1cc(OC)cc(-c2cc3cnc(N)nc3nc2NC(=O)NC(C)(C)C)c1 | 0 | 0 | 0 | 0 | 0 | 0 | 16 | 0 | 5 | 0
34 | Nc1n[nH]c2ncc(-c3ccccc3)cc12 [SB-517081] | 18 | 19 | 5 | 14 | 2 | 0 | 7 | 0 | 41 | 25
35 | CCCNC(=O)Nc1ccc(Oc2ncnc3ccn(C)c23)cc1 | 0 | 13 | 34 | 0 | 6 | 0 | 0 | 0 | 23 | 6
